These results are taken from PubChem BioAssay (Tox21).

Each structure is given as a SMILES string. Unmarked numbers belong to inactive results. Inconclusive results are not listed. Active and inactive are the calls of the source. Unless noted, calls come from the whole dose curve; as a rule, active = well fitted curve in the direction sought with a large enough effect in the repeat runs; inconclusive = weak or mixed curves; inactive = flat fitted curve, though single readings scatter.

Experiment [1] in a line: qHTS assay to test for compound auto fluorescence at 535 nm (green) in HEK293 cells (AID 720680). A general note: In qHTS, concentration-response curves come from the screen itself.
Experiment [2] is described as follows: qHTS assay to test for compound auto fluorescence at 535 nm (green) in HEK293 cell free culture (AID 720682). The method in brief: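 DMEM + 10% FBS, cell-free; cpd or DMSO pinned in; Ex485/Em535 read; output as fluorescein-equivalent signal.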
The nature of experiment [3]: qHTS assay to test for compound auto fluorescence at 590 nm (red) in HEK293 cell free culture (AID 720683). Note: potency is the fitted concentration of half-maximal effect. The method in brief:
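Red-channel autofluorescence of compounds in culture medium (DMEM, 10% FBS), no cells, measured at 540/590 nm. Rose Bengal sodium is the reference fluorophore for equivalence.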

Experiment [4] can be described thus: qHTS assay to test for compound auto fluorescence at 590 nm (red) in HepG2 cell free culture (AID 720684). Note: potency is the fitted concentration of half-maximal effect. The method in brief: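 Cell-free; medium MEM + 10% FBS; compound or DMSO added by pintool; read Ex 540/Em 590 nm; Rose Bengal sodium as red reference fluorophore.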
Experiment [5] in a line: qHTS assay to test for compound auto fluorescence at 460 nm (blue) in HepG2 cell free culture (AID 720685). The essentials:
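Cell-free plates of MEM plus 10% FBS received 23 nL compound or DMSO vehicle; blue-channel (405/460 nm) intensity scored against triamterene as reference fluorophore.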

Experiment [6] is described as follows: qHTS assay to test for compound auto fluorescence at 535 nm (green) in HepG2 cell free culture (AID 720686). Note: potency is the fitted concentration of half-maximal effect.
A short description of experiment [7]: qHTS assay to test for compound auto fluorescence at 460 nm (blue) in HepG2 cells (AID 720687). The method in brief: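 Blue-channel autofluorescence (Ex/Em 405/460 nm, triamterene-equivalent) was measured after 1 hr compound exposure at 37 C, 5% CO2. Cells were HepG2, plated overnight at 37 C in MEM plus 10% FBS.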
Experiment [8] addresses Glucocorticoid receptor (Homo sapiens) (UniProt P04150). Briefly: qHTS assay to identify small molecule agonists of the glucocorticoid receptor (GR) signaling pathway (AID 720691; active = well fitted activation curve with a large enough effect in the signal ratio in the repeat runs, not every such curve was filed as active; the % refers to the signal ratio). The following applies: GR-bla HeLa, beta-lactamase reporter ratio, 18 h; activation: at 62.4 µM (top of the series) unless noted. The method in brief: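 HeLa GR-bla reporter line; cells pre-incubated 4 h, compound in DMSO 18 h at 37 C; LiveBLAzer B/G FRET substrate 2 h RT; fluorescence intensity read-out.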

Experiment [9] has the same target. Briefly: qHTS assay to identify small molecule antagonists of the glucocorticoid receptor (GR) signaling pathway (AID 720692; active = well fitted inhibition curve with a large enough effect in the signal ratio in the repeat runs, not every such curve was filed as active; the % refers to the signal ratio; note: potency is the fitted concentration of half-maximal effect). The essentials:
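Read-out: beta-lactamase FRET substrate fluorescence, 2 h at room temperature, in HeLa cells stably carrying a GRE-driven bla reporter. Compounds were co-incubated with 5 nM dexamethasone agonist (final) for 18 h at 37 C.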

The nature of experiment [10]: qHTS assay to test for compound auto fluorescence at 460 nm (blue) in HEK293 cell free culture (AID 720681). The method in brief:
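Blue fluorescence (Ex 405/Em 460 nm, triamterene-equivalent) was read immediately after pin transfer of compound or DMSO into medium (DMEM, 10% FBS) without cells.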
% is set by controls: 0 for no effect and ±100 for the full control effect; tags give direction and shape of the fitted curve or compound fluorescence and quenching.

Glucocorticoid receptor (Homo sapiens), sequence (P04150 whole entry, looked up): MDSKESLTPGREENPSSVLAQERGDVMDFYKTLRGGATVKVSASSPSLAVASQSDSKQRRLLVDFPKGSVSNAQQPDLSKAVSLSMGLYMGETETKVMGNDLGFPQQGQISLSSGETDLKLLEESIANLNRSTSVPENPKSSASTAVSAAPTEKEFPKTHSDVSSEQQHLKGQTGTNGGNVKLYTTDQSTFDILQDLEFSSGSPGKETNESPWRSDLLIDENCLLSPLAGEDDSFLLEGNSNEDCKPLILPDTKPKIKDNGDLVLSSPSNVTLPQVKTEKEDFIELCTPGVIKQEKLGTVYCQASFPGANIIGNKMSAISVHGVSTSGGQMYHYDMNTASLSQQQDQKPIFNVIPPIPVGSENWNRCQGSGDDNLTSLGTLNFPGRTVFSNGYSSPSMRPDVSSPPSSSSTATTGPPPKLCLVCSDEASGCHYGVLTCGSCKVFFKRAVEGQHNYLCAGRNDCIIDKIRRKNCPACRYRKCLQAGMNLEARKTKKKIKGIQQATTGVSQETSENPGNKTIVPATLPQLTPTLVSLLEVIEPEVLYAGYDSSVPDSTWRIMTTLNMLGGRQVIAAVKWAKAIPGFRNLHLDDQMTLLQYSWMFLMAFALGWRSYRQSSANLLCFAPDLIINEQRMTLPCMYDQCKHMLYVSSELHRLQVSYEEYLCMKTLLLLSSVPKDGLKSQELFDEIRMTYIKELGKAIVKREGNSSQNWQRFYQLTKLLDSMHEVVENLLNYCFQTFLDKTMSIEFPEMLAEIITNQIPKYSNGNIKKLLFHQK

As for `CCOc1ccc(N=Nc2ccc(/C=C/c3ccc(N=Nc4ccc(OCC)cc4)cc3S(=O)(=O)O)c(S(=O)(=O)O)c2)cc1`, the result in experiment [1], in experiment [2], in experiment [5] and in [7] was inactive. Moreover, the Potency result in experiment [3], in [4], in experiment [6], in [8] and in experiment [9] was “inactive” each time.

With `Cc1cccc(C)c1OCC(=O)N[C@@H](Cc1ccccc1)[C@@H](O)C[C@H](Cc1ccccc1)NC(=O)[C@H](C(C)C)N1CCCNC1=O`, the call in experiment [1], in experiment [10], in experiment [5] and in experiment [7] was inactive. In addition, the Potency entry in experiment [3], in [4] and in [6] was “inactive” in each case. Also, in experiment [9], the Potency was 23.9 µM (active).

Take `CCN(CC)c1ccc2c(-c3ccccc3C(=O)O)c3ccc(=[N+](CC)CC)cc-3oc2c1`: the call in experiment [10], in experiment [5] and in experiment [7] was inactive. Besides, the Potency in experiment [3] is 2 µM [fluorescent] (active); in experiment [4] it was 1.12 µM [fluorescent] (active); in experiment [6], 31.6 µM [fluorescent] (active).

For `CCCOC(C(=O)OC1CCN(C)CC1)(c1ccccc1)c1ccccc1`, the compound was called inactive in experiment [1], in [10], in experiment [5] and in experiment [7]. Besides, the Potency result in experiment [3], in experiment [4], in experiment [6], in experiment [8] and in [9] was “inactive” in each case.

Regarding `CO[C@@H]1[C@H](OC(=O)/C=C/C=C/C=C/C=C/C(=O)O)CC[C@]2(CO2)[C@H]1[C@@]1(C)O[C@@H]1CC=C(C)C`, the outcome in [1], in experiment [10], in [5] and in [7] was inactive. The Potency entry in experiment [3], in [4], in [6] and in experiment [8] was “inactive” throughout.

For `CCCCNc1ccc(C(=O)OCCOCCOCCOCCOCCOCCOCCOCCOCCOC)cc1`, in experiment [1], the fluorescence, % of fluorescein was -0.0088% [at 18.6 µM]. For the same compound, the fluorescence, % of fluorescent control in experiment [10] is -0.35% [at 18.6 µM]; in [3] it was -0.482% [at 18.6 µM]; in experiment [5] it was -0.106% [at 18.6 µM]; in [7] it was -0.0219% [at 18.6 µM]. In experiment [4], the fluorescence, % of Rose Bengal was -0.448% [at 18.6 µM]. The fluorescence, % of fluorescein control in experiment [6] was -0.018% [at 18.6 µM]. The Potency entry in experiment [9] is “inactive”.

For the compound `CC(C)O.CC(C)O.CCOC(=O)/C=C(\C)O.CCOC(=O)/C=C(\C)O.[Ti]`, the call in [1], in experiment [10], in experiment [5] and in experiment [7] was inactive. For the same compound, the Potency result in [3], in experiment [4] and in experiment [6] was “inactive” throughout.

Turning to `COC(=O)C1=C(C)NC(COC(N)=O)=C(C(=O)OC(C)C)C1c1cccc(Cl)c1Cl` (stereo not given), in experiment [1], the compound was called inactive. The Potency entry in [3], in experiment [4] and in experiment [6] was “inactive” throughout.

Take `CCCCC`: the outcome in experiment [1], in [10] and in experiment [5] was inactive. Also, the Potency entry in [3], in experiment [4], in [8] and in [9] was “inactive” each time.

For `C=CC(=O)OCCOCCOCCOCCOC(=O)C=C`, the compound was called inactive in experiment [1], in [10], in [5] and in [7]. Besides, the Potency result in experiment [3], in experiment [4], in experiment [6] and in [8] was “inactive” throughout.

As to `C=CC1CC2C=CC1C2` (stereo not given), the result in experiment [1], in experiment [10], in [5] and in experiment [7] was inactive. Also, the Potency result in experiment [3], in [4], in experiment [6], in experiment [8] and in [9] was “inactive” in each case.

As to `CC(C)Nc1ccc(NC(C)C)c2c1C(=O)c1ccccc1C2=O`, the compound was classed as inactive in experiment [1], in [10], in experiment [5] and in experiment [7]. The Potency entry in experiment [3], in [6] and in [9] was “inactive” each time.

Turning to `CN(C)C(=O)NC1(c2ccccc2)CCN(CC[C@@]2(c3ccc(F)c(F)c3)CN(C(=O)c3ccccc3)CCO2)CC1`, the compound was classed as inactive in [1], in [10], in [5] and in experiment [7]. The Potency result in [3], in experiment [4], in [6], in experiment [8] and in experiment [9] was “inactive” each time.

With `O=C(O)c1ccccc1Cl`, the compound was classed as inactive in [1], in experiment [10], in experiment [5] and in experiment [7]. For the same compound, the Potency entry in experiment [3], in experiment [4] and in experiment [6] was “inactive” throughout.

For `CC(C)(O)c1ccc(CNC(=O)c2cccnc2Oc2ccc(F)cc2)cc1`, the compound was called inactive in experiment [1], in experiment [10], in experiment [5] and in experiment [7]. The Potency entry in experiment [3], in [6] and in [9] was “inactive” in each case.

Consider `O=[N+]([O-])c1ccc(NCCO)c(OCCO)c1`, for which the call in experiment [1], in experiment [10], in experiment [5] and in experiment [7] was inactive. In addition, the Potency entry in experiment [3], in experiment [4], in experiment [6], in experiment [8] and in experiment [9] was “inactive” throughout.

On to `C[C@@H]1C[C@H]2O[C@@]3(O[C@@H]2C(C)(C)O)[C@H](O)[C@@]2(C)[C@@H]4CC[C@H]5C(C)(C)[C@@H](O[C@@H]6OC[C@@H](O)[C@H](O)[C@H]6O)CC[C@@]56C[C@@]46CC[C@]2(C)[C@@H]13`, for which the call in [1], in experiment [10], in [5] and in experiment [7] was inactive. Besides, the Potency entry in [3], in [4], in experiment [6] and in [8] was “inactive” each time.
